Screens: PubChem BioAssay, National Center for Advancing Translational Sciences (NCATS)
This is a sample that favours compounds with a hit; in the whole collection about 8.7% have one here.
Vaccinia mCherry – inhibitors of vaccinia virus infection (mCherry reporter signal); Vaccinia virus mCherry reporter infection, fluorescence; Potency, µM (titrated, usually from 36.5 µM), for inactives: at the top dose activity change, negative = inhibition, most hits filed as inhibitors; 0.63% of 310,000 active; AID 720579; calls by dose curve; tested in A549 cells; also: nearly all actives have a fitted effect of over 35% in size
Pf growth 96h – P. falciparum growth inhibition at 96 hours. Potency, µM (highest dose often 28.7 µM), inactives show at the highest dose activity change, negative = inhibition, most hits filed as inhibitors. 6.9% of 320,000 active. P. falciparum luciferase reporter growth, 96 h
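Infected RBCs, 2% Hct / 0.05% parasitemia final; luciferase-reporter P. falciparum; cpd 96 h, 37 C, 5% CO2; luciferase detection reagent; luminescence.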
VACV Venus inh – vaccinia inhibition (Venus reporter) | Potency, µM (top dose mostly 36.5 µM), without a hit: at the top dose activity change, negative = inhibition, actives largely listed as inhibitors | Vaccinia virus Venus reporter expression, fluorescence | 0.46% of 330,000 active; calls by dose curve; tested in A549 cells; also: nearly all actives have a fitted effect of over 30% in size
AMA1 RON2 block – AMA1-RON2 (P. falciparum) interaction inhibition. Potency, µM (doses to about 58.2 µM), without a hit: top-dose activity change, negative = inhibition, hits mostly inhibitors. 0.2% of 360,000 active. AlphaScreen AMA1-biotinylated RON2 peptide binding;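 also: 0% = vehicle wells and -100% = peptide control; nearly all actives have a fitted effect of over 45% in size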
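AMA1 (3D7) with his tag at 25 nM final met compounds first, then biotinylated RON2 peptide at 25 nM; detection used donor plus acceptor beads, 10 µg/mL apiece, read by AlphaScreen after 30 min at room temperature.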
Pf growth 48h – inhibits P. falciparum growth in the first generation, 48 h | P. falciparum luciferase growth in erythrocytes, 48 h | Potency, µM (doses to about 28.7 µM), for the others: top-dose activity change, negative = inhibition, hits mostly inhibitors | 5.9% of 310,000 active
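Parasite viability was followed by luminescence of a genomically integrated firefly luciferase. Cultures held 0.1% parasitemia at 2% hematocrit (final), incubated under 5% CO2 at 37 C.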
* hit, by the source's call; i = inactive; ? = inconclusive; · = no result shown; [ ] = dose if it differs, or a comment. Unless noted, calls follow the shape of the dose curve; as a rule, active = well fitted curve in the direction sought with a large enough effect; inconclusive = small, poorly fitted or top-dose-only effect, or another doubt; inactive = no such curve, though single readings can be large; an effect the other way counts as inactive or inconclusive. Unless noted, % is scaled to controls: 0 for no effect and ±100 for the full control effect; potency is read from the fitted curve at half-maximal effect.

SMILES | Vaccinia mCherry | Pf growth 96h | VACV Venus inh | AMA1 RON2 block | Pf growth 48h
COc1ccc(-n2c(SCC(=O)Nc3nc(C)cs3)nnc2-c2ccoc2C)cc1 | · | 3.1% | · | -3.5% | 5.86µM*
CC(C)(C)[C@]1(O)CCN2C[C@H]3c4ccccc4CCc4cccc(c43)[C@@H]2C1 | ? | 3.7µM* | ? | -5.7% | 8.28µM*
Cc1cc(C)c2c(c1)/C(=N/Nc1ccc(S(N)(=O)=O)cc1[N+](=O)[O-])CCC2 | · | 8.9% | · | 0.0% | 4.0%
O=C1c2ccccc2S(=O)(=O)N1CC(O)COc1ccc(Cl)cc1 (stereo unspecified) | -12.4% | 6.57µM* | -7.8% | 0.6% | 9.5%
COc1ccc(N(CC(=O)NCCSCc2ccccc2C)S(=O)(=O)c2ccccc2)cc1 | i | 5.22µM* | -25.4% | -16.5% | ?
Cc1nnc(N2CCN(c3ccccc3F)CC2)c2c1nnn2Cc1ccccc1 | -12.2% | · | -16.2% | · | ·
Cc1ccc(NS(=O)(=O)c2ccc(NC(=O)N3CCCC3)cc2)cc1C | -1.5% | · | 0.3% | · | ·
Cc1cc(NC(=O)c2ccc(NC(=O)C(C)Oc3ccccc3)cc2)no1 (stereo unspecified) | i | · | 3.7% | 0.0% | 6.57µM*
CCC(c1nnnn1-c1c(C)cccc1C)N1CCN(CC)CC1 (stereo unspecified) | -8.9% | · | -9.3% | 0.3% | ·
Cc1ccc(-c2nc(NC(=O)CSc3ncnc4sc5c(c34)CCC(C)C5)ns2)cc1 (stereo unspecified) | -15.8% | · | -8.8% | · | ·
Cc1c(Cl)cccc1NC(=O)CSc1nnc(CCNC(=O)OC(C)(C)C)o1 | · | 10.4µM* | · | -11.4% | -4.1%
Cc1cc(C)c2c(-n3cccc3)c(C(=O)NCCc3ccccc3)sc2n1 | -11.6% | · | -6.6% | · | ·
COc1ccc(N(CC(=O)NCCc2cccc(C)c2)S(=O)(=O)c2c(C)noc2C)cc1 | -7.1% | 2.62µM* | -2.9% | -9.6% | ?
C=CCN(CC=C)Cc1cc(=O)oc2ccc3ccccc3c12 | -4.2% | · | -20.6% | 29.8% | ·
COc1ccc(CCNC(=O)CCn2c(=O)c3ccccc3n(Cc3ccccc3)c2=O)cc1OC | -20.2% | · | -17.9% | · | ·
O=S(=O)(NC1c2cccc3cccc(c23)C1N1CCN(CCO)CC1)c1ccccc1 (stereo unspecified) | · | -24.0% | ? | -8.4% | 14.7µM*
CC1(C)CC(=O)c2cc(OCC(=O)N3CCOCC3)ccc2O1 | -10.1% | -14.1% | -5.6% | 7.7% | -11.8%
CC1=C(C(=O)Nc2ccccc2C)C(c2ccco2)n2ncnc2N1 (stereo unspecified) | 0.9% | · | 7.9% | · | ·
Cc1cc(C)c(-c2c(O)c3c(n(C)c2=O)CC(C)(C)CC3=O)c(C)c1 | -20.6% | 5.86µM* | -14.5% | 7.5% | ?
COc1cc(NC(=O)C2CCN(S(=O)(=O)c3ccc4c(c3)oc(=O)n4C)CC2)cc(OC)c1 | 5.0% | · | -7.2% | · | ·
c1cncc(-c2nc(N3CCCCCC3)c3ccccc3n2)c1 | -15.5% | · | -20.6% | 7.7% | 0.465µM*
Cc1ccc(NS(=O)(=O)c2ccc3c(c2)oc(=O)n3C)cc1 | i | 2.62µM* | -22.7% | 2.3% | 1.0%
COc1ccc(NC(=O)Cn2c(=O)oc3cc(S(=O)(=O)N4CCCC4)ccc32)c(OC)c1 | -3.0% | 6.57µM* | -7.2% | 0.0% | 3.3%
Cc1ccc(CNC(=O)CCn2cnc3ccccc3c2=O)cc1 | -13.2% | · | -7.3% | · | ·
Cc1cc(Cl)ccc1NC(=O)CN1C(=O)COc2ccc(S(=O)(=O)Nc3ccccc3)cc21 | -20.1% | · | -13.8% | · | ·
SMILES | Vaccinia mCherry | Pf growth 96h | VACV Venus inh | AMA1 RON2 block | Pf growth 48h
c1ccc2c(c1)NC(c1ccncc1)n1c-2nc2ccccc21 (stereo unspecified) | ? | -21.8% | ? | -9.5% | 2.62µM*
CC(=O)OC1C[C@H](O[C@@H]2C(O)C[C@H](O[C@@H]3C(O)C[C@@H](OC4CC[C@]5(C)C(CCC6C5CC(O)[C@@]5(C)C(C7=CC(=O)OC7)CC[C@@]65O)C4)OC3C)OC2C)O[C@H](C)[C@H]1O[C@H]1OC(CO)C(O)C(O)C1O (stereo partly specified) | · | 4.78µM* | · | · | 8.49µM*
COc1cccc(CN(C(=O)c2cc3ccccc3oc2=O)C2CCS(=O)(=O)C2)c1 (stereo unspecified) | -4.4% | 6.57µM* | -17.0% | 10.3% | 1.3%
CC1CCC(NC(=O)C(NS(=O)(=O)c2cccc3nsnc23)C(C)C)CC1 (stereo unspecified) | 0.0%[7.34 µM] | 6.6% | 10.2%[7.34 µM] | -13.4% | 5.3%
CCOc1ccc(N(C)S(=O)(=O)c2ccc(-c3ccc(=O)[nH]n3)s2)cc1 | -19.6% | 11.7µM* | -17.8% | 11.3% | -8.9%
Cc1nnc2sc(SCc3cccc(Cl)c3)nn2c1=O | ? | 2.08µM* | -4.6% | 1.9% | 5.86µM*
Cc1cc(=O)oc(C)c1C(=O)NCC(C)C | -12.5% | 4.0% | -3.5% | -2.5% | 14.4%
CC(=O)Nc1ccc(S(=O)(=O)N(C)c2ccc(OCC(=O)Nc3ccccc3C(C)=O)cc2)cc1 | -4.3% | ? | -13.3% | -5.7% | ?
CC(C)C(NS(=O)(=O)c1cccc2nsnc12)C(=O)NC1CCCCC1 (stereo unspecified) | · | 10.4µM* | · | 23.6% | 15.3%
CCOc1ccc(N(CC(=O)NC2CCCCC2)S(=O)(=O)c2c(C)noc2C)cc1 | 4.4% | 15.3% | -4.6% | -1.0% | 0.3%
CC(C)(C)c1cc(C(=S)N2CCCC2)cc(C(C)(C)C)c1O | · | 4.15µM* | · | -4.0% | ?
CCCS(=O)(=O)c1nc(S(=O)(=O)c2ccc(C)cc2)c(N2CCC(C(N)=O)CC2)s1 | · | 10.4µM* | · | -6.2% | -6.9%
NS(=O)(=O)c1ccc(N/N=C2/CCCCC2C2CCCCC2)c([N+](=O)[O-])c1 (stereo unspecified) | 20µM* | ? | 15.8µM* | -29.9% | ?
Cc1nn(-c2ccccc2)c2c1P(=O)(O)/C(=C1\N(C)c3ccccc3C1(C)C)C=N2 | i | 8.28µM* | 3.2% | 1.4% | 2.08µM*
CC1=C(C(=O)OCC2CCCO2)C(c2ccccc2OC(C)C)C2=C(CC(c3ccco3)CC2=O)N1 (stereo unspecified) | -15.0% | 26.6% | ? | -3.8% | 3.29µM*
CSCCC(NS(=O)(=O)c1ccc(C)cc1)C(=O)N1CCN(C(C)=O)CC1 (stereo unspecified) | i | 0.4% | -9.0% | 0.0% | -1.7%
CCC(=O)N1CCc2cc(Br)cc(S(=O)(=O)CCC(=O)NCc3cccc(OC)c3)c21 | -7.5% | · | -14.6% | · | ·
Cc1ccc(NC(=O)CCn2c(=O)c3cccn3c3ccccc32)c(C)c1 | · | 13.1µM* | · | -13.2% | ?
CN(C)CCNCCCOc1ccccc1-c1ccccc1 | · | 47.2% | · | · | 2.62µM*
C#Cc1ccc([C@H]2C=C(C(=O)N3CCN(Cc4ccccc4)CC3)O[C@@H](OCc3ccc(CO)cc3)C2)cc1 | -20.4% | 2.33µM* | ? | -5.9% | 3.29µM*
O=C(NNc1cccc(Cl)n1)Nc1cccc(Cl)c1 | · | 13.1µM* | · | -3.6% | ·
